The panel holds about 83,000 compounds, 20% with a hit somewhere; the sample as a whole holds those more often.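 Compound tested at a single concentration for 48 hours in 96-well plates; a percent growth value below 10 was scored as active.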 Values without a mark were called inactive. Calls of active or inactive are those of the source.

The assay deals with MDA-MB-468 breast. In words: NCI-60 one-dose screen, 48 h (100 = growth as untreated, 0 = no growth, -100 = all killed). Conditions: 10 µM unless noted.
With `CCc1nc2cc(F)c(/C=C/C(=O)NO)cc2c(=O)n1CCc1ccccc1`, the growth was 4.28% (active).
As for `CC[C@]12C=CCN3CC[C@@]4(c5ccc(OC)cc5N(C)[C@H]4[C@@](O)(C(=O)OC)[C@@H]1OC(=O)CCC(=O)N[C@H](Cc1c[nH]c4ccccc14)C(=O)OC)[C@@H]32`, the figure is -42.6% [100 µM] (active).
As for `O=C(CCN1C(=O)/C(=C/c2ccccc2F)SC1=S)N1CCOCC1`, the figure is 24.7%; as for `CCCCCC(CCC)COC(=O)c1ccc(OC)cc1` (centres undefined), 104%.
As for `O=C(N/N=C/c1cc2ccccc2n2nnnc12)Nc1ccccc1`, the figure is 98.3%.
Turning to `Cn1c([N+](=O)[O-])cnc1C=C1C(=O)c2ccccc2C1=O`, the growth is 51.3%.
The value for `CCN(CC)CCC(CNc1ccnc2cc(Cl)ccc12)c1ccc(O)cc1` (centres undefined) was 81.1%; that for `CC(C)(C)c1cc(C=Nc2cccc(C(F)(F)F)c2)c(O)c(C(C)(C)C)c1` was 95.8%.
The value for `O=C(N/N=C\c1cc(Br)cc(Br)c1O)N/N=C/c1cc(Br)cc(Br)c1O` was 57.7%.
As to `COc1ccc(NC(=O)C(=O)c2c[nH]c3ccc(F)cc23)cc1`, the growth is 95.3%.
The value for `CC(=O)n1nc(C(=O)OC(C)(C)C)c2cc(F)c(F)cc21` was 97.4%; that for `CC(C)(C)OC(=O)N1CCc2c(sc3ncnc(N/N=C/c4ccc(Br)cc4)c23)C1` was 24.9%; that for `COc1c(C2CC(=O)Nc3c2c(C)nn3-c2nc3ccccc3[nH]2)cc2c(c1OC)OCO2` (centres undefined) was 29.6%.
As for `N#Cc1cnn2c(-c3ccc(Cl)cc3)nc(NC3CC3)nc12`, the figure is 97%.

The values are drawn from PubChem BioAssay (NCI).
